Source: PubChem (The Scripps Research Institute Molecular Screening Center)
Most compounds without a hit are left out; they make up all but 3.5% or so of the library.
TEAD-YAP block = TEAD-YAP interaction inhibition | hit rate 1.4% among 640,000 | HEK-TIYL cells, TEAD-Gal4/YAP UAS-luciferase luminescence | inhibition, % at 9.12 µM; in the data active = inhibition above about 32%;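 note: 0% = median of test compound wells and 100% = reference inhibitor wells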
GPR151 ag = human GPR151 activation; activation, % at 11.2 µM; PathHunter beta-arrestin GPR151 cells, luminescence; hit rate 1% among 650,000; AID 1508602; in the data active = activation above about 4.9%;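 note: 0% = median of compound wells and 100% = cells with positive control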
FBW7 act = human FBW7 E3 ligase activation, primary screen | Q969H0 | normalized activity (activation), % at 26.1 µM | AlphaScreen FBW7–phospho-cyclin E peptide binding, activator screen | hit rate 0.13% among 650,000; in the data active = normalized activity above about 1.9%;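 note: purified mutant Fbw7 with reduced substrate affinity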
MITF inh = blocks human microphthalmia-associated transcription factor. AlphaScreen MITF homodimerization, bead proximity signal. inhibition, % at 2.6 µM. hit rate 0.91% among 650,000; in the data active = inhibition above about 50%;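 note: 0% = vehicle wells with protein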
Target sequence (O75030 whole entry, looked up): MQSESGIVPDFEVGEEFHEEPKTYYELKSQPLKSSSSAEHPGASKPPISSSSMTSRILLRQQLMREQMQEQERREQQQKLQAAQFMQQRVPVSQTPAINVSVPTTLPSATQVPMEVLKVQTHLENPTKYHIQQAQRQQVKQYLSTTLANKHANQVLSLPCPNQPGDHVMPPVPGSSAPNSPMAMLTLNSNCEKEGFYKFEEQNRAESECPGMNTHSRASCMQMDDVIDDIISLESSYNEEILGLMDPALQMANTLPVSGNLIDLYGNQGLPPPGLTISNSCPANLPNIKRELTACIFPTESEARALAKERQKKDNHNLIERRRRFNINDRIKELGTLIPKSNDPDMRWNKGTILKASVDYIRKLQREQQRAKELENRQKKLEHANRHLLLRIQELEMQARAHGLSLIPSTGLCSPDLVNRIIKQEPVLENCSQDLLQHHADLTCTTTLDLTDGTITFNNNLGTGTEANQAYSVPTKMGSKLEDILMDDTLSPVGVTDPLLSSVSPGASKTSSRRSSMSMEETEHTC
GPR151 conf act = human GPR151 activation, confirmation screen. shares compounds with GPR151 ag. GPR151 PathHunter beta-arrestin cells, luminescence, 90 min; % of EA-reagent control over plate median. activation, % at 11.2 µM. 6,700 tested, under 10 active;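 active = mean percent activation across replicates above the confirmation screen cutoff of 4.91%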
GPR119 ag = GPR119 activation, counter-screen for GPR151 activators | shares compounds with GPR151 ag | GPR119 PathHunter beta-arrestin cells, luminescence, 90 min; 0 = compound-well median, 100 = enzyme-acceptor control | activation, % at 11.2 µM | hit rate 0.3% among 6,700 | AID 1508611;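 active = mean percent activation in the counterscreen above 29.09%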;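 note: counterscreen on off-target GPR119 to flag nonselective hits from the GPR151 activator screen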
The depositor's hits bear a star.

For Cc1ccc(S(=O)(=O)Nc2ccc(NC(=O)/C=C/c3ccc4c(c3)OCO4)cc2)cc1 the results were TEAD-YAP block 7, GPR151 ag 7.6*, FBW7 act 0, MITF inh 17, GPR151 conf act 1 and GPR119 ag -8.
For Cc1ccc(/C=C/C(=O)NCc2ccc(S(N)(=O)=O)cc2)o1 the results were TEAD-YAP block -6, GPR151 ag 6.3*, FBW7 act -1, MITF inh 5, GPR151 conf act 0 and GPR119 ag -4.
For Clc1cccc(N2CCN(Cc3ccsc3)CC2)c1 the results were TEAD-YAP block -5, GPR151 ag 0, FBW7 act 0 and MITF inh 42.
`CC1=NN(c2ccc(C)cc2)C(=O)/C1=C/c1ccc2c(c1)OCO2` gave TEAD-YAP block -4, GPR151 ag 5.3*, FBW7 act 0, MITF inh -4, GPR151 conf act 0 and GPR119 ag -1.
Screening COc1ccc(S(=O)(=O)NCc2csc(-c3cccnc3)n2)cc1OC returned TEAD-YAP block 11, GPR151 ag 6.5*, FBW7 act 0, MITF inh 11, GPR151 conf act 1 and GPR119 ag 8.
Screening CSc1ccc(CN2CCN(C3CCN(Cc4ccccc4)CC3)CC2)cc1 returned TEAD-YAP block 15, GPR151 ag -1, FBW7 act 0 and MITF inh 46.
For COc1ccc(-c2csc(NC(=O)c3csc(C)c3)n2)cc1 the results were TEAD-YAP block -4, GPR151 ag 1, FBW7 act -1 and MITF inh -5.
`O=C(Nc1ccccc1Cl)c1csc(-n2cccc2)n1` gave TEAD-YAP block -50, GPR151 ag 5.7*, FBW7 act 0, MITF inh 1, GPR151 conf act 0 and GPR119 ag 1.
`O=C(Nc1ccc(Cl)c(Cl)c1)OCc1ccco1` gave TEAD-YAP block -15, GPR151 ag 6.0*, FBW7 act 0, MITF inh 4, GPR151 conf act 1 and GPR119 ag 0.
Screening COc1cc(OC)cc(C(=O)N2CCN(C3CCC(c4ccccc4)CC3)CC2)c1 (centres undefined) returned TEAD-YAP block 13, GPR151 ag -1, FBW7 act 1 and MITF inh 34.
NC(=O)CSc1nnc2n(Cc3ccccc3)c3ccccc3n12 was read as TEAD-YAP block -7, GPR151 ag 6.1*, FBW7 act 0, MITF inh -3, GPR151 conf act 1 and GPR119 ag -3.
CC(=O)Nc1ccc(N2C(=O)c3ccc(Oc4ccc(Cl)cc4)cc3C2=O)cc1 was read as TEAD-YAP block 5, GPR151 ag -1, FBW7 act 0 and MITF inh 10.
For CCC(=O)N1CCN=C1SCc1cccc(C)c1 the results were TEAD-YAP block 2, GPR151 ag 7.1*, FBW7 act 0, MITF inh 1, GPR151 conf act 1 and GPR119 ag 9.
`CC1(C)Oc2ccc(C(=O)N3CCC4(CC3)NC(=O)c3ccccc3O4)cc2NC1=O` gave TEAD-YAP block -5, GPR151 ag 0, FBW7 act 0 and MITF inh 1.
For Cc1ccccc1C(=O)NC(=S)Nc1ccc(Cc2ccncc2)cc1 the results were TEAD-YAP block 8, GPR151 ag 19*, FBW7 act 0, MITF inh 19, GPR151 conf act 0 and GPR119 ag -16.
For COc1ccc(C(=O)NCCC(c2ccccc2)c2ccccc2)cc1OC the results were TEAD-YAP block 2, GPR151 ag 19*, FBW7 act 0, MITF inh 6, GPR151 conf act 0 and GPR119 ag -5.
`O=[N+]([O-])c1ccc(C(F)(F)F)cc1S(=O)(=O)Cc1ccccc1` gave TEAD-YAP block 9, GPR151 ag 5, FBW7 act 0 and MITF inh 5.
C=CCNC(=O)c1sc(=S)n(CCc2ccccc2)c1N was read as TEAD-YAP block -34, GPR151 ag 5.2*, FBW7 act 0, MITF inh 9, GPR151 conf act 0 and GPR119 ag 1.
Screening Cc1cc(OCCCN2CCNCC2)ccc1[N+](=O)[O-] returned TEAD-YAP block 0, GPR151 ag 3, FBW7 act 0 and MITF inh 35.
Screening COCCCn1c(=O)[nH]c2ncc(-c3ccccc3)nc21 returned TEAD-YAP block 9, GPR151 ag -1, FBW7 act -1 and MITF inh -5.
For O=C(NC(=S)N1CCOCC1)c1cc(-c2ccco2)nc2ccccc12 the results were TEAD-YAP block 3, GPR151 ag 3, FBW7 act 0 and MITF inh -4.
Screening COc1cc(-c2cc(=O)oc(-c3cccc([N+](=O)[O-])c3)n2)cc(OC)c1OC returned TEAD-YAP block 6, GPR151 ag -1, FBW7 act 0 and MITF inh 13.
Screening COc1ccc(Nc2c3c(nc4ccccc24)CCC3)cc1 returned TEAD-YAP block 18, GPR151 ag 1, FBW7 act 1 and MITF inh 15.
Screening COC(=O)c1cccc(NC(=O)/C(=C\c2ccco2)NC(=O)c2ccco2)c1 returned TEAD-YAP block 7, GPR151 ag 5.5*, FBW7 act 0, MITF inh 13, GPR151 conf act 0 and GPR119 ag -6.
`O=C(O)c1cccc(N2CCCC2=O)c1` gave TEAD-YAP block -6, GPR151 ag 5.4*, FBW7 act 0, MITF inh -4, GPR151 conf act 0 and GPR119 ag 12.
Screening CC(=O)Nc1ccc(NC(=O)CSc2ccc(-c3ccccc3)nn2)cc1 returned TEAD-YAP block -8, GPR151 ag -9, FBW7 act 0 and MITF inh 3.
COc1ccc2ccccc2c1CN1CCN(CC(C)(C)C)C(CCO)C1 (centres undefined) was read as TEAD-YAP block -3, GPR151 ag 7.7*, FBW7 act 0, MITF inh 11, GPR151 conf act 0 and GPR119 ag -7.
Screening O=C(CSCc1ccccc1)NCc1ccc2c(c1)OCO2 returned TEAD-YAP block 10, GPR151 ag 1, FBW7 act 0 and MITF inh 13.
Cc1nc2sc(C(=O)NCC3CCCO3)c(C)c2c(=O)[nH]1 (centres undefined) was read as TEAD-YAP block -6, GPR151 ag -3, FBW7 act 0 and MITF inh 1.
Screening O=C1/C(=C\c2cccs2)CC2CC1C/C(=C/c1cccs1)C2=O returned TEAD-YAP block 2, GPR151 ag -2, FBW7 act 0 and MITF inh 24.
